High-throughput results: PubChem BioAssay, several laboratories
The full list was thinned out, with hits kept by preference.
GIRK2 act: activators of NPY4-receptor-primed GIRK2 channels, summary, cell-based, HEK293, thallium flux; G protein-activated inward rectifier potassium channel 2 (Homo sapiens), P48051; HEK293 GIRK2/NPY4 cells, thallium flux fluorescence; activation (% efficacy), % for hits at 37.5 µM; 34,000 tested, under 10 active;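 active = primary screen hit, no activity in plain HEK293 cells, and in GIRK2-only cells above 5% efficacy rising with concentration; inactive = the rest, including fluorescent compounds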;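 also: efficacy is normalized control-subtracted fluorescence 15 s after thallium addition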
Target sequence (P48051 whole entry, looked up): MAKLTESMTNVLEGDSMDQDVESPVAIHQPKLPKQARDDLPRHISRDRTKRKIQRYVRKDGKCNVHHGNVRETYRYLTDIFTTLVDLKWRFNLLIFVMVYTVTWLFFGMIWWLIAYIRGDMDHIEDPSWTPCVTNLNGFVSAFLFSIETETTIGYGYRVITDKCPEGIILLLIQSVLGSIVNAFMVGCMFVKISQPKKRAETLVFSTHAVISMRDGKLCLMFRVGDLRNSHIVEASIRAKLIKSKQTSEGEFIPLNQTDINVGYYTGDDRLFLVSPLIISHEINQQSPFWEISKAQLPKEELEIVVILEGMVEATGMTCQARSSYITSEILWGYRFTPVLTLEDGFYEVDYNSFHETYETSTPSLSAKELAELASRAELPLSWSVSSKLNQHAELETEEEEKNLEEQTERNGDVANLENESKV
AMPAR-TARP mod: modulators of GluA2-stargazin AMPA receptor complexes, primary screen, cell-based, membrane potential dye; Voltage-dependent calcium channel gamma-2 subunit (Mus musculus) + Glutamate receptor 2 …; AID 1259245, 2017; HEK293 GluA2+stargazin, membrane potential dye (FDSS), glutamate EC50; hits were called plate by plate, in both directions; actives 3.5% (n = 40,000); calls only at 30 µM;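 active = any of four per-well response measures lying three or more SD from its plate-wide compound average, in either direction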
Active calls of the source: *; i = inactive; x = no result shown; + = active, no number.

SMILES	GIRK2 act	AMPAR-TARP mod
COc1ccc(-c2nnc(NC(=O)Cc3ccc(SC)cc3)o2)c(OC)c1	x	+
CS(=O)(=O)N1CCCC1C(=O)Nc1cccc(-c2nc3ccccc3o2)c1 (configuration not stated)	i	i
CCOC(=O)N1CCN(C(=O)c2ccc(N3CCCC3)nn2)CC1	i	i
O=C(Cc1cccs1)N1CCN(c2cc(N3CCCC3)ncn2)CC1	i	+
O=C(c1cc2cc([N+](=O)[O-])ccc2s1)N(CCN1CCOCC1)c1nc2ccc(F)cc2s1	x	+
CC(C)CCN1C(=O)C(C)(C)COc2ccc(NC(=O)COc3ccccc3)cc21	x	+
CN(C)C(CNC(=O)c1ccc2ccccc2c1)c1cccs1 (configuration not stated)	i	i
COc1cc(S(=O)(=O)Nc2ccc3cn[nH]c3c2)ccc1Br	x	i
CCSc1ccccc1C(=O)NCCn1cnc(-c2ccccc2)cc1=O	i	+
COc1ccc(S(=O)(=O)CCCC(=O)Nc2nnc(-c3ccncc3)o2)cc1	x	i
Cc1cccc(OCC(=O)Nc2ccc3c(c2)N(CCC(C)C)C(=O)C(C)(C)CO3)c1	x	i
COc1cc(/C=C2\SC(=S)N(c3ccccc3Br)C2=O)ccc1O	x	+
O=C(NCC(O)(c1ccco1)C1CC1)c1cc2ccccc2oc1=O (configuration not stated)	i	i
Cc1nn(C2CCS(=O)(=O)C2)c2nc(-c3cccs3)cc(C(=O)Nc3ccc(F)cc3)c12 (configuration not stated)	i	i
Cc1cc2nc(N(CCN3CCOCC3)C(=O)c3ccco3)sc2cc1C	i	i
COc1ccc(C)cc1S(=O)(=O)N1CCC2(CC1)NC(=O)NC2=O	i	x
CN(c1ccsc1C(=O)Nc1cccc(Cl)c1)S(=O)(=O)c1ccccc1	i	i
CN(C)C(CNC(=O)c1ccccc1Cl)c1cccc2ccccc12 (configuration not stated)	x	i
CN(C)C(CNC(=O)C(=O)Nc1ccncc1)c1ccco1 (configuration not stated)	i	i
CCS(=O)(=O)c1ccc(CC(=O)Nc2nnc(-c3ccc(C)cc3C)o2)cc1	x	i
CCN(CC)S(=O)(=O)c1ccc(C(=O)Nc2cc(-c3cccs3)nn2CCO)cc1	i	+
CCOc1ccc2ccccc2c1C(=O)NCCc1ccsc1	i	+
Cc1ccc(OCC(O)Cn2c(N3CCN(C)CC3)nc3c2c(=O)n(C)c(=O)n3C)cc1C (configuration not stated)	x	+
O=c1c2sccc2nc(SCc2nc(-c3ccc4c(c3)OCO4)no2)n1-c1ccccc1	i	i
COc1cccc2sc(N(Cc3ccccn3)C(=O)c3cc(C)nn3C)nc12	i	i
SMILES	GIRK2 act	AMPAR-TARP mod
COc1ccc(C2=NN=C(N3CCNCC3)SC2)cc1	i	i
COCCNc1oc2c(c1-c1ccc(OC)c(OC)c1)c(=O)oc1ccccc12	i	i
COC(=O)Cc1c(C)c2ccc(OCC(=O)c3ccc(-c4ccccc4)cc3)cc2oc1=O	x	i
COc1ccc(CCn2c(C)nc3c(c(=O)c4ccccc4n3C)c2=O)cc1OC	x	i
Cc1cc(-c2nnc(NC(=O)c3cccc(C(F)(F)F)c3)o2)nn1C	i	i
CCOC(=O)N1CCc2nc(NC(=O)c3ccc([N+](=O)[O-])s3)sc2C1	x	+
Cc1ccc([N+](=O)[O-])cc1NC(=O)C(=O)NCC(c1cccc2ccccc12)N1CCOCC1 (configuration not stated)	x	i
Cc1ccc(C(CNC(=O)COc2ccc3ccccc3c2)N2CCOCC2)cc1 (configuration not stated)	i	+
CC(C)(C)c1ccc(OC(=O)N2CCOCC2)cc1	x	i
COc1nn(C)cc1C(=O)NCC(O)(c1ccccc1)C1CC1 (configuration not stated)	x	i
CCOc1cccc2cc(C(=O)NCc3ccncc3)c(=O)oc12	i	+
COc1ccc(CCNc2cc(C)nc3c(-c4ccccc4OC)c(C)nn23)cc1OC	i	i
COCc1nc2ccccc2n1CC(O)COc1ccc(Cl)c(C)c1 (configuration not stated)	i	i
Cc1cc(C)c(NC(=O)C2(c3cccs3)CCOCC2)c(C)c1	i	i
COc1ccc(N(CC(O)CNCCC(C)C)S(=O)(=O)c2ccc(C)cc2)cc1 (configuration not stated)	x	+
Cc1cc([N+](=O)[O-])ccc1NC(=O)C(=O)NCC(c1cccc2ccccc12)N(C)C (configuration not stated)	i	x
Cc1cc(-c2nnc(NC(=O)c3ccc(C(C)(C)C)cc3)o2)nn1C	i	i
O=C1S/C(=C\c2cccc([N+](=O)[O-])c2)C(=O)N1c1ccc(F)cc1	i	+
